Laboratory results reported in the supplement of paper PMC8975748.
Where a name gives a salt, the structure may show the parent alone.

Test system: Saccharomyces cerevisiae BY4741 SeMeCo community
Assay: z-score of subpopulation abundance vs DMSO median, subpopulation auxotrophic for M; higher = larger share of this subpopulation than in DMSO controls
Details: 10 µM; 24 h; SM minimal medium; subpopulation (auxotrophy): M
Summary of the method: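 Scoring was based on each subpopulation's abundance, expressed as a z-score against the vehicle-well median. A Saccharomyces cerevisiae BY4741 community with four plasmids, each restoring one auxotrophy and encoding a distinct fluorescent protein, was pre-grown overnight to OD600 1.0, diluted to 0.3, and added at 70 µl to 384-well plates acoustically predosed with library drugs (10 µM final). It then grew 24 h in minimal SM medium before paraformaldehyde fixation and automated confocal microscopy, with single-auxotroph fluorescent strains setting thresholds and autofluorescence correction.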

Structure (SMILES)	z-score of subpopulation abundance
C=C[C@]1(C)C[C@@H](OC(=O)CSC(C)(C)CNC(=O)[C@H](N)C(C)C)[C@]2(C)[C@H](C)CC[C@]3(CCC(=O)[C@H]32)[C@@H](C)[C@@H]1O [Valnemulin HCl]	0.05
C[N+]1(C)CCC(=C(c2ccccc2)c2ccccc2)CC1 [Diphemanil Methylsulfate]	1.5
CC[C@H]1OC(=O)[C@H](C)[C@@H](O[C@H]2C[C@@](C)(OC)[C@@H](O)[C@H](C)O2)[C@H](C)[C@@H](O[C@@H]2O[C@H](C)C[C@H](N(C)C)[C@H]2O)[C@](C)(O)C[C@@H](C)/C(=N\OCOCCOC)[C@H](C)[C@@H](O)[C@]1(C)O [Roxithromycin]	0.34
NCc1ccccc1CC(=O)N[C@@H]1C(=O)N2C(C(=O)O)=C(CSc3nnnn3CC(=O)O)CS[C@H]12 [Ceforanide]	-0.21
CC(C(=O)O)c1cccc(C(=O)c2ccccc2)c1 (configuration not stated) [Ketoprofen]	-0.04
C#C[C@]1(O)CC[C@H]2[C@@H]3CCC4=Cc5oncc5C[C@]4(C)[C@H]3CC[C@@]21C [Danazol]	-0.89
Cc1c(OCC(F)(F)F)ccnc1C[S+]([O-])c1nc2ccccc2[nH]1 (configuration not stated) [Lansoprazole]	-0.85
CC(C(O)c1ccc(O)cc1)N1CCC(Cc2ccccc2)CC1 (configuration not stated) [Ifenprodil Tartrate]	-0.68
Cc1ncc([N+](=O)[O-])n1C [Dimetridazole]	-0.26
CC(=O)OCC[N+](C)(C)C [Acetylcholine iodide]	-0.32
CC(=O)N1CCN(c2ccc(OCC3COC(Cn4ccnc4)(c4ccc(Cl)cc4Cl)O3)cc2)CC1 (configuration not stated) [Ketoconazole]	-1.31
CN1C2CCCC1CC(NC(=O)c1nn(C)c3ccccc13)C2 (configuration not stated) [Granisetron HCl]	-0.02
NC(=O)OCC(COC(N)=O)c1ccccc1 [Felbamate]	-0.21
CCCN(CCC)CCc1cccc2c1CC(=O)N2 [Ropinirole HCl]	-0.4
CC(=O)NO [Acetohydroxamic acid]	-0.27
COc1ccc2c3c1O[C@H]1C[C@@H](O)C=C[C@@]31CCN(C)C2 [Galanthamine HBr]	1.78

Structure (SMILES)	z-score of subpopulation abundance
CCN(CC)CC#CCOC(=O)C(O)(c1ccccc1)C1CCCCC1 (configuration not stated) [Oxybutynin chloride]	-0.21
O=C1CC2(CCCC2)CC(=O)N1CCCCN1CCN(c2ncccn2)CC1 [Buspirone HCl]	-1.82
Cc1ccc(-c2cc(C(F)(F)F)nn2-c2ccc(S(N)(=O)=O)cc2)cc1 [Celecoxib]	-0.11
Cc1cccc(N(C)C(=S)Oc2ccc3ccccc3c2)c1 [Tolnaftate]	-0.22
CC(C)Cc1ccc(C(C)C(=O)O)cc1 (configuration not stated) [Ibuprofen Lysine]	-0.7
O=C(Nc1cc(Cl)cc(Cl)c1O)c1c(O)c(Cl)cc(Cl)c1Cl [Oxyclozanide]	-2.38
CN1CCN(CC(=O)N2c3ccccc3C(=O)Nc3cccnc32)CC1 [Pirenzepine dihydrochloride]	-0.96
O=C(O)CCc1nc(-c2ccccc2)c(-c2ccccc2)o1 [Oxaprozin]	-1.37
CC[C@H]1OC(=O)[C@H](C)[C@@H](O[C@H]2C[C@@](C)(OC)[C@@H](O)[C@H](C)O2)[C@H](C)[C@@H](O[C@@H]2O[C@H](C)C[C@H](N(C)C)[C@H]2O)[C@](C)(O)C[C@@H](C)C(=O)[C@H](C)[C@H]2OC(=O)O[C@@]21C [Erythromycin Cyclocarbonate]	-0.28
CN1CCC(=C2c3ccccc3C=Cc3ccccc32)CC1 [Cyproheptadine hydrochloride]	-0.18
CC(Cc1ccc(O)c(O)c1)C(C)Cc1ccc(O)c(O)c1 (configuration not stated) [Nordihydroguaiaretic acid (NDGA)]	-0.1
CCOc1cc(N)c(Cl)cc1C(=O)NCC1CN(Cc2ccc(F)cc2)CCO1 (configuration not stated) [Mosapride]	0.39
C/C(=C\C(=O)OCCCCCCCCC(=O)O)C[C@@H]1OC[C@H](C[C@@H]2O[C@H]2[C@@H](C)[C@H](C)O)[C@@H](O)[C@H]1O [Mupirocin calcium]	-0.19
Cc1cc(C)nc(NS(=O)(=O)c2ccc(N)cc2)n1 [Sulfamethazine Sodium Salt]	-1.42
CCN(CC)CCNC(=O)c1cc(Cl)c(N)cc1OC [Metoclopramide]	0.35
O=C1[C@H]2CCCC[C@H]2C(=O)N1CCCCN1CCN(c2nsc3ccccc23)CC1 [Perospirone hydrochloride]	-0.63
